Test results taken from PubChem BioAssay.

Experiments:
[1] = test system: Human papillomavirus type 1a protein E7 (residues 44-93); assay: small molecules binding HPV E7 44-93 – biochemical, small-molecule microarray, residues 44-93, 635 nm fluorescence, primary screen (AID 1108); conditions: fluorescence 635 nm, higher = more signal;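 note: E7 fragment applied at 1 µg/mL in TBST for 1 h at 4 C; score combines spot fluorescence with its signal to noise ratio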
[2] = hepatitis C replication reporter changes, two-sided – Huh7 cells, luciferase reporter, HCV replication inhibitor project, primary screen (AID 1109); conditions: Huh7 HCV replicon luciferase reporter, 48 h; higher = more signal;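 note: huh7 hepatoma cells harbouring a luciferase neomycin HCV replicon reporter; luciferase luminescence as measure of HCV replicon replication; test concentration not given here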
[3] = biological target: Left-right determination factor 2 (Homo sapiens) (UniProt O00292); assay: small molecules binding LEFTY2 protein – biochemical, small-molecule microarray, 635 nm fluorescence scan, primary screen (AID 1110); conditions: higher = more signal
Sequence of Left-right determination factor 2 (Homo sapiens) (O00292 whole entry, looked up): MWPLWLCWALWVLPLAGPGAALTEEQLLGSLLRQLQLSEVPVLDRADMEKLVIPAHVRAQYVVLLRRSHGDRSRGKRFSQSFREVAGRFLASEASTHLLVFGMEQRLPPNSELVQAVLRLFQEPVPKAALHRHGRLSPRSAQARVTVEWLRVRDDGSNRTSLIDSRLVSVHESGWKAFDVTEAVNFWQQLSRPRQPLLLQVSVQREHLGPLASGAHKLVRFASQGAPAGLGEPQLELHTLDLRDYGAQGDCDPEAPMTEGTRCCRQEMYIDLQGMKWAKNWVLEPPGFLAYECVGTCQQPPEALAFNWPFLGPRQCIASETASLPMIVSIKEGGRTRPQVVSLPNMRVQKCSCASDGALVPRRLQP

[4] = biological target: Calmodulin-1 (Homo sapiens) (UniProt P0DP23); assay: small molecules binding calmodulin-1 with EGTA – biochemical, small-molecule microarray, Cy5-labelled CALM1, profiling panel (AID 1111); conditions: Cy5-CALM1 binding fluorescence, higher = more signal;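 note: labelled calmodulin applied in Tris saline Tween buffer holding calcium plus EGTA and DTT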
[5] = biological target: Calmodulin-1 (Homo sapiens) (UniProt P0DP23); assay: small molecules binding Ca-loaded calmodulin-1 – biochemical, small-molecule microarray, Cy5-labelled CALM1, plus calcium, artefact control for SMM control-protein annotation, profiling panel (AID 1112); conditions: Cy5-CALM1 binding fluorescence, higher = more signal;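 note: score merges spot fluorescence with signal to noise from triplicate slides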
[6] = probe aWnt5a binding to arrayed compounds – biochemical, biotinylated probe, 635/667 nm fluorescence, primary screen (AID 1113); conditions: small-molecule microarray, higher = more signal;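 note: score merges 667 nm fluorescence intensity with signal-to-noise per printed feature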
[7] = probe aShh binding to arrayed compounds – biochemical, biotinylated probe, 635/667 nm fluorescence, primary screen (AID 1114); conditions: small-molecule microarray, higher = more signal;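 note: probe is biotin-labelled aShh protein from a stem cell growth factor screen; measures binding of labelled protein to compounds printed on the slide; score merges feature fluorescence at 667 nm with signal-to-noise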
[8] = probe aNog binding to arrayed compounds – biochemical, biotinylated probe, 635/667 nm fluorescence, primary screen (AID 1115); conditions: small-molecule microarray, higher = more signal;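 note: probe is biotinylated aNog protein used at 0.15 µg/mL for 1 h at 4 C; z-score combines 667 nm fluorescence of each spot with its signal to noise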
[9] = biological target: Torsin-1A-interacting protein 1 (Homo sapiens) (UniProt Q5JTV8); assay: compound microarray binding of lysate hLAP1 – cell lysate, small-molecule microarray, COS7 lysate, 635/667 nm fluorescence, primary screen (AID 1116); conditions: 635 nm fluorescence, higher = more signal
Sequence of Torsin-1A-interacting protein 1 (Homo sapiens) (Q5JTV8 whole entry, looked up): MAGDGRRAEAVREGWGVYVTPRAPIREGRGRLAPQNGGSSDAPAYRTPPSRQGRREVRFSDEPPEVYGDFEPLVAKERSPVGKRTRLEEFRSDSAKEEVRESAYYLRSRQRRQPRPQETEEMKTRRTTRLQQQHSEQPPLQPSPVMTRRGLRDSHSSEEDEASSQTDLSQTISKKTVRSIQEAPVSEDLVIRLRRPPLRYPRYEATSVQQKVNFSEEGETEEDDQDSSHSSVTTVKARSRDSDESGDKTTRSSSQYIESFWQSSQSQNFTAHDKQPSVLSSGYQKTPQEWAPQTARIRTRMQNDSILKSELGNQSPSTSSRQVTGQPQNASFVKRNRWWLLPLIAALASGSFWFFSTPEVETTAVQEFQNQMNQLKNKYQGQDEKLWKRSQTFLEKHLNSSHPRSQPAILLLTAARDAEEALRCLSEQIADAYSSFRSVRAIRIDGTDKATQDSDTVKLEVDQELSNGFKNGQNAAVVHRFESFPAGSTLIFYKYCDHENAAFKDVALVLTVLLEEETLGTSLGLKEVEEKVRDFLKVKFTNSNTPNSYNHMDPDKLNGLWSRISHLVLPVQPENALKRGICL

[10] = biological target: Alpha-bungarotoxin (Bungarus multicinctus) (UniProt P60615); assay: compounds binding labelled alpha-BTX control protein – biochemical, small-molecule microarray, Alexa647 label, 635/667 nm fluorescence, artefact control for SMM control protein annotation, profiling panel (AID 1117); conditions: alpha-BTX-A647 binding fluorescence, higher = more signal
Sequence of Alpha-bungarotoxin (Bungarus multicinctus) (P60615 whole entry, looked up): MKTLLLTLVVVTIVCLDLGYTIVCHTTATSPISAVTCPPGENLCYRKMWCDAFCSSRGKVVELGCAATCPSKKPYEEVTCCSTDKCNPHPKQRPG

Structure (SMILES)	composite z-score [1]	z-score [2]	composite z-score [3]	composite z-score [4]	composite z-score [5]	composite z-score [6]	composite z-score [7]	composite z-score [8]	composite z-score [9]	composite z-score [10]
Cc1ccc(S[C@]2(C(=O)NC3CC3)CC(=O)N(C(C)C)[C@@H]2c2ccc(CO)cc2I)cc1	1.17	-2.21	-0.792	-0.462	-0.0946	0.191	-0.372	-0.519	1.74	-0.0074
O=C1C[C@@](C(=O)O)(c2ccc([N+](=O)[O-])cc2)[C@@H](c2ccc(CO)cc2)N1C1CCCCC1	1.45	-1.67	0.245	1.2	0.161	0.0037	0.116	-0.485	0.493	1.07
CC(C)OC(=O)CC(=O)CC(O)c1cccc([N+](=O)[O-])c1 (stereo not given)	1.31	-1.6	0.117	0.834	0.17	0.264	0.418	-0.138	1.24	0.288
CC(C)(C)OC(=O)CC[C@]1(C(=O)NCC(O)CO)N=C(c2ccc(OCCCO)cc2)O[C@H]1c1ccccc1N=[N+]=[N-] (stereo not given in full)	0.438	1.18	0.0607	1.28	0.434	0.0775	-0.221	1.36	2.06	0.931
CCCC=C(CCC)[C@@H](NC(=O)c1ccc(C(F)(F)F)cc1)c1ccc(C(F)(F)F)cc1	1.36	-1.5	-0.203	1.72	1.09	0.253	0.778	1.78	0.926	0.942
COC(=O)C[C@H]1O[C@@]2(C[C@@H]1[Si](C)(C)C)C(=O)N(C)c1ccccc12	1.06	-0.83	0.392	-0.197	-0.273	-0.0643	-0.362	0.273	-0.116	0.586
CN(C)CCCNC(=O)[C@@H]1c2ccccc2C(=O)N(Cc2ccccc2C(F)(F)F)[C@H]1c1ccc(CO)cc1	-0.242	-1.68	-1.42	-0.206	-0.263	-0.1	-0.138	-0.163	0.689	0.542
C=CCOC(=O)[C@@H]1[C@H]2C(=O)O[C@H](c3ccccc3)[C@H](c3ccccc3)N2[C@H](c2ccc(OCCOC(=O)[C@H]3C[C@H]4C(=O)N[C@@H](CCCCN(C)C)C(=O)N4[C@H]3c3ccc(O)cc3)cc2)[C@@]12C(=O)Nc1ccc(I)cc12	1.06	-3.31	1.17	-0.842	-0.972	0.0317	-0.0578	0.219	1.31	1.51
CC1CC/C=C\[C@H]2OC34C=CCN(Cn5nnc6ccccc65)C(=O)[C@H]3N(CCCCCCO)C(=O)[C@@H]4C2C(=O)O1 (stereo not given in full)	-0.0257	0.0151	-1.7	0.259	0.659	-0.232	-0.0709	0.0021	0.145	-0.551
COC(=O)[C@]1(CCC(=O)OC(C)(C)C)N=C(c2ccc(OCCCO)cc2)O[C@@H]1c1ccccc1N=[N+]=[N-]	0.892	-2.05	-0.557	-0.175	-0.875	0.0403	-0.119	0.504	0.468	0.302
C=CCC(OC(C)=O)[C@@H]1[C@@H](N(Cc2cc3ccccc3o2)C(=O)c2cccc3ccccc23)c2cc(OCCCO)ccc2N1C(=O)c1ccc2ccccc2n1 (stereo not given in full)	0.193	0.0107	0.186	-0.153	0.304	-0.0346	-0.0813	-0.0381	0.615	0.0884
Cc1ccc(F)cc1S(=O)(=O)N[C@H]1CCN(Cc2ccc(OC(C)C)cc2)C1	1.34	-3.4	0.379	-0.781	-1.43	-0.187	-0.0959	-0.131	0.228	-0.494
COCCn1c(C(=O)N(C)C)cc2c1C[C@H]1CN(C(=O)c3ccccc3)[C@@](Cc3ccc(OC)cc3)(C(=O)OC)[C@@H]21	1.38	-1.27	0.0756	0.572	0.25	0.0431	0.204	0.919	0.357	0.0924
C=C(CCCC)C(=O)CC[C@H](OC(=O)c1ccccc1-c1ccccc1C(=O)O)c1ccc(OCCO)cc1	1.34	-2.05	0.849	0.945	-0.898	-0.119	-0.154	-0.495	0.479	1.02
C[N+](C)(C)CCCCNC(=O)[C@H]1C[C@H]2C(=O)N[C@@H](Cc3ccccc3)C(=O)N2[C@H]1c1cccc(OCCO)c1	-0.365	-0.741	1.34	-1.14	-1.7	-0.0495	0.151	-0.456	1.17	-0.245
C=CCN1C(=O)[C@]2(O[C@H](CCn3cc([C@H](O)c4ccccc4)nn3)[C@@H]([Si](C)(C)c3ccc(OC)cc3)[C@@H]2C)c2cc(NC(=O)c3ccc(OC)cc3)ccc21	1.15	-4.74	0.5	-0.0632	-0.564	-0.0748	-0.221	-0.124	0.725	0.464
O=C(NCC(O)CO)[C@@]1(CCS(=O)(=O)c2ccccc2)N=C(c2ccc(OCCCO)cc2)O[C@H]1c1ccccc1 (stereo not given in full)	1.47	0.0294	-1.15	1.51	1.14	0.0676	0.181	0.0574	2.55	3.32
